Among all 52,000 compounds or so, about 1,700 (3.3%) were called active. Many of the other results were omitted from the sample, so actives are more common in it than they were. A number with no mark means an inactive call. No stated cut-off is given here; in the data, active means survival mostly below about 52% (no sharp cut-off); inactive means mostly above about 56%.

In the assay the test system is Wild type. Nature of the assay: growth inhibition of S. aureus wild type versus tarO mutant, primary screen, teichoic acid synthesis inhibitors, RN4220, OD600 (AID 463173). As to conditions: S. aureus RN4220 wild type/DeltatarO growth, OD600, 18 h, hits give low values, screened at 18.75 µg/mL (by protocol).
Turning to `COc1ccccc1C(=O)Nc1ccc2nc(SCC(=O)N(C)c3ccccc3)sc2c1`, the survival is 84%. For `O=C(CCCCn1c(=O)c2ccccc2n(Cc2ccccc2Cl)c1=O)NCCc1ccccc1`, the survival is 132%.

`Cc1ccc(C(=O)CSc2nc(-c3ccccc3)nc3c2CCCC3)cc1`: the survival is 55%. Turning to `COc1ccc(C2C(C(=O)Nc3ccc(C)cc3C)=C(C)Nc3nc4ccccc4n32)c(OC)c1` (configuration not stated), the survival is 65%. As for `Cc1ccc(NC(=O)c2ccc(Br)cc2)c(C(=O)c2ccccc2)c1`, the figure is -2% (active); as for `Cc1cc(C)n(-c2nc3cc(Cl)ccc3nc2N2CCN(c3cccc(C)c3C)CC2)n1`, -1% (active). As for `Cc1ccc(C(c2sc3nc(-c4ccco4)nn3c2O)N2CCN(Cc3ccccc3)CC2)cc1` (configuration not stated), the figure is 121%; as for `COc1cc2ccccc2cc1C(=O)Nc1ccc2oc(-c3ccc(F)cc3Cl)nc2c1`, 69%; as for `O=C(CSc1ncccn1)NCCC1=CCCCC1`, 112%.

Consider `CCOC(=O)c1c(C)[nH]c(C)c1S(=O)(=O)NCC(=O)Nc1cc(C)ccc1OC`, for which the survival was 75%. For `COC(=O)c1ccc(NC(=O)C2(S(=O)(=O)c3ccc(C)cc3)CC2)cc1` the value was 133%; for `COc1ccccc1C(=O)NC(=O)Nc1ccc(-n2nc(C(F)(F)F)cc2C(F)(F)F)cc1`, 101%. As for `CCc1nn(CC(=O)NC(C)c2ccccc2)c(=O)c2cc3sccc3n12` (configuration not stated), the figure is 91%; as for `CCOc1ccccc1CNC(=O)CN1C(=O)c2cccnc2Oc2ccc(C)cc21`, 136%; as for `COC(=O)c1sc(-c2ccccc2)cc1NC(=O)Nc1ccc(Cl)cc1`, 4% (active).

In the case of `Cc1ccccc1NCc1nc2ccccc2n1CCOc1ccccc1`, the survival is -20% (active). As for `COc1ccc(-c2cn3nc(N4CCCC(C(=O)Nc5ccccc5OC)C4)sc3n2)cc1` (configuration not stated), the survival was 135%. As for `CCOc1ccc(NC(=O)C2CCN(S(=O)(=O)c3c(C)noc3/C=C/c3ccco3)CC2)cc1`, the survival is 73%. As for `Cc1ccc(S(=O)(=O)NCC(Nc2cccc(Cl)c2)c2ccccc2)cc1` (configuration not stated), the figure is 68%; as for `Cc1cc(Nc2cc(Cl)ccc2C)n2nc(-c3ccccc3)nc2n1`, 93%.

`CC(=O)Nc1c(C)nn(-c2ccccc2)c1N1CCC(C(=O)Nc2cc(F)ccc2F)CC1`: the survival is 63%.

In the case of `CCc1ccccc1N(C)C(=O)C1CCCN(c2ncnc3c2nc2n3CCCCC2)C1` (configuration not stated), the survival was 75%. Turning to `O=C(CSc1nc2c([nH]c3ccccc32)c(=O)n1-c1ccccc1)c1ccccc1`, the survival is 73%. As for `CCN1CCN(c2c(S(=O)(=O)c3ccc(Cl)cc3)cnc3ccccc23)CC1`, the figure is 82%.

Regarding `COc1cccc(CNC(=O)c2cc(C)nc3c2c(C)nn3-c2cccc(F)c2)c1`, the survival was 131%. As for `O=C(CSc1nc(-c2ccco2)nc2cc(=O)[nH]n12)Nc1ccc(F)cc1`, the figure is 65%; as for `Cc1cc(N2CCN(c3cccc(C(F)(F)F)c3)CC2)n2nc(-c3ccccc3C)nc2n1`, 11% (active).

With `CCOc1ccc(NC(=O)CSc2nnc(-c3ccc(C)cc3)c(-c3ccc(C)cc3)n2)cc1`, the survival was 115%. For `CCOC(=O)C1C(=O)N(C(=O)c2cncc(Br)c2)CC1c1ccccc1` (configuration not stated) the value was 112%; for `COCCCNC(=O)C1CCN(c2nn3cc(-c4ccc(F)cc4)nc3s2)CC1`, 88%. As for `CCc1ccccc1NC(=O)Nc1ccc2snnc2c1`, the figure is 82%; as for `CCCCCn1c(-c2ccc(OC)c(OC)c2)nc2ccccc21`, 1% (active). For `COc1ccc(Cl)cc1NC(=O)COC(=O)CC(C)(C)CC1=NS(=O)(=O)c2ccccc2N1` the value was 81%.

With `CCCOc1ccc(-c2cccc(NS(=O)(=O)c3ccc(CC)cc3)c2)nn1`, the survival is 69%. For `O=C(NCc1ccccc1F)C(=O)NCC(c1ccco1)S(=O)(=O)c1ccccc1` (configuration not stated) the value was -6% (active); for `CCCNC(=O)CCCN1C(=O)CCn2nc(-c3cccn3C)cc21`, 71%. As for `CCOc1ccc(-c2nnc(SCC(=O)c3ccc(Br)cc3)n2-c2ccccc2)cc1`, the figure is 92%; as for `CCOC(=O)c1c(Nc2cccc(O)c2)nnc(-c2ccccc2)c1-c1ccccc1`, 44%; as for `Cc1ccc2oc(=O)c(-c3nc(-c4cccs4)no3)cc2c1`, 94%. For `CCc1cccc(C)c1NC(=O)CN1CCN(Cc2ccccc2Cl)S1(=O)=O` the value was 134%; for `Cc1ccc(-c2cc3c(n2-c2ccc(C)cc2)CC(C)(C)CC3=O)cc1`, 69%; for `O=C(CCn1ccc2cc(S(=O)(=O)N3CCCC3)ccc21)NCc1ccccc1F`, 83%. `Cc1ccc(Cl)cc1NC(=O)COCc1cc(-c2ccco2)on1`: the survival was 77%. As to `O=C(Nc1nnc(S(=O)(=O)N2CCCc3ccccc32)s1)c1ccccc1`, the survival was 31%. For `CCOC(=O)c1cnc2ccc(C)cc2c1Nc1ccc(OCc2ccccc2Cl)cc1` the value was 4% (active). As for `COc1ccc(-c2cc(C(F)(F)F)nc(SCC(=O)NCCc3ccccc3)n2)cc1`, the figure is 140%; as for `CCC(C)(C)NC(=O)C1CCN(S(=O)(=O)c2ccc3c(c2)CCCN3C(C)=O)CC1`, 71%. As for `CCC(C(=O)NCc1cc(OC)ccc1OC)n1nc(C)c2sc3ccccc3c2c1=O` (configuration not stated), the figure is 87%.

For the compound `O=C(CSc1nc(-c2cccs2)nc2cc(=O)[nH]n12)Nc1cccc(C(F)(F)F)c1`, the survival is 128%.

For the compound `CCOC(=O)CCNC(=O)N1CCN(S(=O)(=O)c2ccc3c(ccn3C)c2)CC1`, the survival was 113%. In the case of `COc1ccc(C(C)=O)cc1CSc1nc(NCCc2ccccc2)c2ccccc2n1`, the survival is 47%.

Take `CCN(CC)C(=O)CSc1nc2cc3c(cc2c(=O)n1CCCC(=O)NCc1ccc(OC)cc1)OCO3`: the survival is 82%. For `Cc1ccccc1CCNC(=O)c1cc2ccccn2n1` the value was 84%. For `Cc1ccc(C(=O)c2c(N)c(C(=O)Nc3ccccc3Cl)c3ccccn23)cc1` the value was 96%.

Regarding `CCc1ccccc1NC(=O)CCNS(=O)(=O)c1ccc2c(c1)CCCC(=O)N2`, the survival was 73%.

With `Cc1cccc(C(=O)Nc2nc(-c3nnn(-c4cc(F)ccc4F)c3C)ns2)c1`, the survival is 133%. For `CCc1nn2c(=O)cc(COC(=O)C(CC)c3ccccc3)nc2s1` (configuration not stated) the value was 73%. For `COc1ccc(NC(=O)c2c(NC(=O)C(F)(F)F)sc3c2CCCCC3)cc1` the value was -1% (active); for `Cc1ccccc1Cn1c(-c2cccs2)nc2ccccc21`, 26% (active); for `Fc1ccccc1C(NCCc1ccc(Cl)cc1)c1nnc(-c2ccccc2)o1` (configuration not stated), -1% (active).

Turning to `CCC(=O)N1CCc2cc(S(=O)(=O)N(C)c3cccc(C)c3)ccc21`, the survival was 86%. For `COc1ccc2nc(SCC(O)c3cccc(Br)c3)[nH]c2c1` (configuration not stated) the value was 84%. As for `CCOc1ccc(-n2c(C)nc3cc(C(=O)NCCC4=CCCCC4)ccc32)cc1`, the survival was -6% (active).

Consider `CCc1c(CN2CCN(c3ccc(F)cc3)CC2)csc1C`, for which the survival is 75%. Regarding `CCCCN(CCCC)CCNC(=O)c1cn(CC)c2ccc(S(=O)(=O)N3CCc4ccccc4C3)cc2c1=O`, the survival was 84%.

With `NC(=O)CSc1oc(-c2ccco2)nc1S(=O)(=O)c1ccc(Cl)cc1`, the survival is 68%.

On to `COc1ccc(-c2noc(CN(C(=O)c3ccccc3Cl)C(C)C)n2)cc1`, for which the survival is 97%. As to `COC(=O)c1sc(-c2ccccc2)cc1NC(=O)c1cccc(Cl)c1`, the survival is 38%. On to `COc1ccc(-c2nc(-c3ccccc3)c(-c3ccccc3)[nH]2)cc1Br`, for which the survival is 81%. In the case of `COc1ccc(C2=C(C)C(=O)N(Cc3ccc(C(=O)NCc4ccccc4C)cc3)S2(=O)=O)cc1`, the survival was 66%. As for `O=C(NCc1cccs1)c1nn(-c2ccccc2Cl)nc1CO`, the survival is 116%.

Consider `CCOc1cccc2sc(NC(=O)c3ccc(S(=O)(=O)N4CCCCC4C)cc3)nc12` (configuration not stated), for which the survival is 10% (active).

Consider `CCOC(=O)c1cnc2c(Cl)cc(Cl)cc2c1Nc1ccccc1OC`, for which the survival is 65%. For `COCCNC(=O)CCn1c(=O)c2cc(OC)c(OC)cc2n(CC(=O)Nc2ccccc2OC)c1=O` the value was 89%; for `Cc1cccc(NC(=O)c2cc(-c3ccc4c(c3)OCCO4)on2)c1`, 78%. With `O=C(C1CCN(c2ncnc3c2nc2n3CCCCC2)CC1)N1CCN(c2ccc(F)cc2)CC1`, the survival is -3% (active). For `O=C(Nc1ccc(OC(F)(F)F)cc1)c1cc(-c2ccc(Cl)cc2)on1` the value was 105%; for `COc1cc(-c2nc(-c3cccc(Cl)c3)c(-c3ccccc3)[nH]2)cc(OC)c1OC`, 143%; for `COc1ccc(-n2c(-c3ccc(C)cc3)cc3c2CC(C)(C)CC3=O)c(OC)c1`, 96%. As for `O=C(c1ccc2c(c1)N(Cc1ccccc1)C(=O)c1ccccc1S2(=O)=O)N1CCc2ccccc21`, the figure is 87%. As for `Cc1cc(C)n(-c2nc3ccccc3nc2Nc2ccc(Cl)c(C(=O)OC(C)C)c2)n1`, the figure is 84%.

As for `COc1ccccc1Cn1cc(C(=O)c2ccc(C)cc2)c(=O)c2cc3c(cc21)OCCO3`, the survival is 83%.

As to `Cc1ccn2c(Nc3ccc(F)cc3)c(-c3ccccn3)nc2c1`, the survival was 79%. Take `Cc1cccn2c(=O)c(C(=O)NCCc3ccccc3)cnc12`: the survival is 49%. For `Cc1nc2c(-c3ccc(F)cc3)c(C)nn2c(C)c1CCC(=O)NCc1ccc(Cl)cc1` the value was 91%. As for `CC(C)c1ccc(Cn2c(COc3ccccc3)nc3ccccc32)cc1`, the figure is -1% (active). Take `CCc1ccc(-n2c(=O)c3cccnc3n2CC(=O)Nc2cc(OC)ccc2OC)cc1`: the survival was 74%. For `O=C(Nc1ccc(NC(=O)c2cccs2)cc1)c1cccs1` the value was 113%; for `Cc1ccc(Nc2nc3ccccc3c3nncn23)c(Cl)c1`, 132%. As for `O=c1c2ccccc2n(Cc2cccc(Cl)c2)c(=O)n1Cc1ccccc1`, the figure is 96%. Turning to `Cc1ccc(S(=O)(=O)NCC(c2ccco2)N2CCOCC2)cc1` (configuration not stated), the survival is 78%. `CC(C)c1ccc(NC(=O)C(Cc2ccccc2)n2cccc2)cc1` (configuration not stated): the survival was 13% (active). For `Fc1ccc(Nc2ncnc3onc(-c4ccc(Cl)cc4)c23)cc1Cl` the value was 71%; for `Cc1cccc(NC(c2cccc(Cl)c2)c2ccc3cccnc3c2O)n1` (configuration not stated), 4% (active); for `COc1ccc(N2CCN(CC(O)COc3c(OC)cccc3OC)CC2)cc1` (configuration not stated), 81%. As for `COC(=O)c1c(-c2cccs2)csc1NC(=O)c1cc(OC)c(OC)c(OC)c1`, the figure is 76%; as for `COc1cc(C2c3c(-c4cc(C)ccc4O)n[nH]c3C(=O)N2Cc2ccco2)cc(OC)c1OC` (configuration not stated), 73%.

Source of the values: PubChem BioAssay AID463173 (ICCB-Longwood Screening Facility, Harvard Medical School, 2010).
